This is an account of results in PubChem BioAssay (NCATS).

Results filed as inconclusive are left out. Where a call stands in place of a potency, no number is given. The source made the active and inactive calls. Calls follow the shape of the dose curve; as a rule, active = well fitted inhibition curve with a large enough effect; inconclusive = small, poorly fitted or top-dose-only effect; inactive = flat fitted curve, though single readings scatter.
Potency is read from the fitted curve at half-maximal effect.

This assay in a line: Cytometry Cell-Based qHTS for Inhibitors of the mTORC1 Signaling Pathway in MEF cells (AID 2668). Conditions: mTORC1 pathway readout; series mostly up to 38.3 µM. In a few lines:
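Read-out: phospho-rpS6 Ser235/236 immunofluorescence normalized to propidium iodide intensity, scored as % active cells against a rapamycin (7.5 nM) threshold. Cells: Tsc2-/-, p53-/- MEFs stably expressing WT Tsc2, compound-treated 24 hrs at 37 degree Celsius.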
For the compound `CNc1ncnc2c1ncn2[C@@H]1O[C@H](CO)[C@@H](O)[C@H]1O`, the Potency result was “inactive”.

In the case of `CCNC(=O)[C@H]1O[C@@H](n2cnc3c(N)nc(NCCc4ccc(CCC(=O)O)cc4)nc32)[C@H](O)[C@@H]1O`, the Potency result is “inactive”.

In the case of `CSc1nc(N)c2ncn([C@@H]3O[C@H](COP(=O)(O)OP(=O)(O)OP(=O)(O)O)[C@@H](O)[C@H]3O)c2n1`, the Potency result was “inactive”.

With `Clc1ccc(N2CCN(Cc3cc4ccccn4n3)CC2)cc1`, the Potency entry is “inactive”.

For the compound `C=CC(=O)c1ccc(CCCCCC)cc1`, the Potency entry was “inactive”.

As to `OC[C@H]1O[C@@H](n2cnc3c(Nc4ccccc4)ncnc32)[C@H](O)[C@@H]1O`, the Potency result is “inactive”.

`NC(=S)c1ccc[n+]([C@@H]2O[C@@H](COP(=O)([O-])OP(=O)(O)OC[C@H]3O[C@@H](n4cnc5c(N)ncnc54)[C@H](OP(=O)(O)O)[C@@H]3O)C(O)C2O)c1` (stereo partly drawn): the Potency entry was “inactive”.

Turning to `COc1ccc2c(c1)CCC1C2CC[C@@]2(C)C1CC[C@@H]2NCCCCCCN1C(=O)CCC1=O` (stereo partly drawn), the Potency is 4.65 µM (active).

For the compound `Cc1nc2sccn2c(=O)c1CCN1CCC(=C(c2ccccc2)c2ccc(F)cc2)CC1`, the Potency entry is “inactive”.

For the compound `CSc1ccccc1N1CCN(CCCCCC(=O)NC2CCCc3ccccc32)CC1` (stereo not drawn), the Potency was 11.7 µM (active).

For the compound `NC[C@H]1O[C@@H](n2cnc3c(N)ncnc32)[C@H](O)[C@@H]1O`, the Potency result is “inactive”.

For `CCc1c(C(=O)NCCc2ccc(N3CCCCC3)cc2)[nH]c2ccc(Cl)cc12`, the Potency result was “inactive”.

Take `N#C/C(=C\c1ccc(-c2cc(Cl)ccc2Cl)o1)C(=O)Nc1cccc2ncccc12`: the Potency entry is “inactive”.

On to `CO/S(=N\S(=O)(=O)c1ccc(Cl)cc1)c1ccc([N+](=O)[O-])cc1` (stereo not drawn), for which the Potency entry was “inactive”.

Take `OCC1O[C@H]([S-])[C@H](O)[C@@H](O)[C@@H]1O.[Au+]` (stereo partly drawn): the Potency entry was “inactive”.

For the compound `CO/N=C(\C(=O)N[C@@H]1C(=O)N2C(C(=O)O)=C(COC(C)=O)CS[C@H]12)c1csc(N)n1`, the Potency result is “inactive”.

As for `CCC1C(=O)OCC1Cc1cncn1C` (stereo not drawn), the Potency entry was “inactive”.

As to `CCCCC#Cc1nc(NC)c2ncn([C@@H]3O[C@H](CO)[C@@H](O)[C@H]3O)c2n1`, the Potency entry was “inactive”.

Consider `COc1ccc(NC(=O)/C=C/c2ccc(Cl)cc2)cc1`, for which the Potency result is “inactive”.

Regarding `NC(=S)NCCC[C@H](N)C(=O)O`, the Potency result is “inactive”.

For the compound `Ic1ccc(N2CCN(Cc3c[nH]c4ncccc34)CC2)cc1`, the Potency entry is “inactive”.

`COc1cc(SC)ccc1C(=O)N1CCC(Cc2ccccc2)CC1`: the Potency entry was “inactive”.

Regarding `CNC(=O)[C@H]1O[C@@H](n2cnc3c(NCc4cccc(I)c4)ncnc32)[C@H](O)[C@@H]1O`, the Potency result was “inactive”.

As for `O=C1/C(=C/c2ccsc2)CC/C1=C\c1cccs1`, the Potency entry was “inactive”.

With `O=C1NC(=O)/C(=C/c2ccc3nccnc3c2)S1`, the Potency is 16.5 µM (active).

In the case of `Nc1ncnc2c1ncn2[C@@H]1O[C@H](COP(=O)(O)CP(=O)(O)OP(=O)(O)O)[C@@H](O)[C@H]1O`, the Potency result is “inactive”.

On to `CN1CCc2cccc3c2C1Cc1ccc(O)c(O)c1-3` (stereo not drawn), for which the Potency entry was “inactive”.

As for `Nc1ncnc2c1ncn2[C@@H]1O[C@H](COP(=O)(O)OP(=O)(O)OP(=O)(O)OP(=O)(O)OC[C@@H]2O[C@H](n3cnc4c(N)ncnc43)[C@@H](O)[C@H]2O)[C@@H](O)[C@H]1O`, the Potency entry was “inactive”.

Take `O=C(c1cc(O)c(O)c([N+](=O)[O-])c1)c1ccccc1F`: the Potency entry was “inactive”.

As to `c1cnc2c(c1)ccc1cccnc12`, the Potency was 4.65 µM (active).

For `O=C1NC(=O)/C(=C/c2ccc(-c3ccc(F)cc3O)o2)S1`, the Potency entry was “inactive”.

As for `Nc1nc(Nc2ccccc2)nc2c1ncn2[C@@H]1O[C@H](CO)[C@@H](O)[C@H]1O`, the Potency result is “inactive”.

For `NCC1OC(O[C@H]2[C@H](O)[C@@H](OC3C(O)C(N)CC(N)C3OC3OC(CO)C(O)C(O)C3N)O[C@@H]2CO)C(N)C(O)C1O` (stereo partly drawn), the Potency result is “inactive”.

With `C#C[C@]1(O)CC[C@H]2[C@@H]3CCC4=Cc5oncc5CC4(C)[C@H]3CCC21C` (stereo partly drawn), the Potency result is “inactive”.

`Nc1nc(SCc2ccc([N+](=O)[O-])cc2)c2ncn([C@@H]3O[C@H](CO)[C@@H](O)[C@H]3O)c2n1`: the Potency entry was “inactive”.

In the case of `CN1C2CC(OC(=O)[C@H](CO)c3ccccc3)CC1C1OC12` (stereo partly drawn), the Potency result is “inactive”.

In the case of `CCCCCCCCCCCCCCCCCC(=O)OC(CC(=O)O)C[N+](C)(C)C` (stereo not drawn), the Potency result was “inactive”.

For `CCCCCCCCCCCCCCCC(=O)NCC(COP(=O)([O-])OCC[N+](C)(C)C)OCC` (stereo not drawn), the Potency entry is “inactive”.
